Screening results deposited in PubChem by several laboratories.
Sampled rows, rich in hits. Any-hit rate of the full collection: about 2.4%.
Mcl-1 Bim block: disrupts Bim peptide binding to human Mcl-1; 190,000 tested, 0.1% active; AID 1009; Bead-based flow cytometry, Bim peptide-Mcl-1 binding; Q07820; inhibition, % at 10 µM; in the data active = inhibition above about 40%;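 note: 0% = no compound tracer wells and 100% = peptide blocker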
Target sequence (Q07820 whole entry, looked up): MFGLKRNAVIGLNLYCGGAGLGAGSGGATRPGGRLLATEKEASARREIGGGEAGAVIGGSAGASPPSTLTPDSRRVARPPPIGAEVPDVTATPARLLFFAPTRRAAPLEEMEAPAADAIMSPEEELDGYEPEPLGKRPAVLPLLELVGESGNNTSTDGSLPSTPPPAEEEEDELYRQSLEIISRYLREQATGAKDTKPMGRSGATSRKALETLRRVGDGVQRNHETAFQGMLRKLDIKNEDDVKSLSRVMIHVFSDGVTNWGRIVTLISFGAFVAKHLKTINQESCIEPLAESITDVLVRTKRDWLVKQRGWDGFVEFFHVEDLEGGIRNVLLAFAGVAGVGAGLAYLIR
zVAD death inh: blocks zVAD induced death of L929 cells; L929 zVAD necroptosis rescue, ATP luminescence, 24 h; with zVAD 60 µM; viability rescue, % at 10 µM; 220,000 tested, 0.38% active; AID 1377;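 active = activation, scaled between plate controls, above about 75%, limit read from the data; inactive = activation under that limit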;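 note: 0% = zVAD with DMSO and 100% = DMSO alone without zVAD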
MCL1 BIM primary: MCL1-BIM-BH3 interaction inhibition (human); Q07820; GST-MCL1 / FITC-Bim-BH3 fluorescence polarization; inhibition, % at 10.9 µM; 320,000 tested, 0.68% active;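 active = inhibition above the mean inhibition of all tested compounds plus 3 SD, set per campaign, cut at about 40% in these data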;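 note: 0% = DMSO wells and 100% = unlabeled Bim-BH3 peptide control; higher means more loss of mP so more displacement of Bim peptide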
TNF death inh: inhibitors of TNF-alpha induced necroptosis in Jurkat FADD-/- cells | AID 463075 | Jurkat FADD-/- TNF necroptosis rescue, ATP luminescence, 24 h; 0 = TNF only, 100 = no-TNF cells | activation (protection from cell death), % at 10 µM | 220,000 tested, 0.068% active;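 active = activation, meaning protection from cell death, of at least 50% relative to plate controls; inactive = activation below 50%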;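 note: necroptosis triggered by 40 ng/mL TNF-alpha added together with compound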
Mcl1 Noxa PPI: disrupts binding of human Mcl-1 to Noxa peptide. Q07820. 220,000 tested, 1.5% active. AID 1022. inhibition, % at 21.7 µM. TR-FRET Mcl-1/Noxa peptide binding, 2 h;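 active = compounds that cut the protein-peptide binding signal by more than 50% relative to plate controls in a single-dose test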;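 note: His-tagged Mcl-1 with rhodamine Noxa BH3 peptide and terbium anti-His antibody; 0% = Mcl-1 plus Noxa peptide wells and 100% = peptide-only wells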
Mcl1-Bid inh: disrupts binding of human Mcl-1 to Bid peptide. TR-FRET Mcl-1/Bid-Dy647 peptide binding, 1536-well. AID 1021. Q07820. inhibition, % at 21.7 µM. 220,000 tested, 0.97% active;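 active = compounds that cut the binding signal by more than half at the single screening dose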;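 note: His-tagged Mcl-1 with europium anti-His antibody binding Bid BH3 peptide; 0% = Mcl-1 plus peptide wells and 100% = peptide-only wells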
Numbers without * were called inactive; x = not tested or not shown.

SMILES	Mcl-1 Bim block	zVAD death inh	MCL1 BIM primary	TNF death inh	Mcl1 Noxa PPI	Mcl1-Bid inh
C=CCn1c(SCC(=O)Nc2cc(C)on2)nc2c([nH]c3ccccc32)c1=O	x	x	-2.2	x	x	x
Cc1ccc2nc(-c3ccc(NC(=O)CSc4nc(N)cc(=O)[nH]4)cc3)sc2c1	x	-0.4	-13.6	0.2	32.0	53.0*
O=C(Cn1cnc2scc(-c3ccccc3)c2c1=O)NCc1ccco1	-3.0	6.8	7.8	0.9	50.6*	-59.3
O=C(CCS(=O)(=O)c1ccccc1)Nc1ccccc1-c1nc2ccccc2s1	-4.0	0.3	4.7	2.5	20.6	75.4*
Cc1ccc(S(=O)(=O)N(C(=O)c2ccncc2)c2ccc(OC(=O)c3ccncc3)c3ccccc23)c(C)c1	-3.0	-0.3	4.0	-19.3	49.8	-54.5
COc1ccc(/C=N/Nc2ncc(-c3ccccc3)cn2)c(OC)c1	-2.0	2.0	-4.9	-5.8	51.8*	40.2
O=C(CSCc1ccc(F)cc1)Nc1ccc(F)cc1	-1.0	0.3	8.8	78.8*	15.3	-7.9
Cc1ccc(C2SCC(=O)N2Cc2ccccc2)cc1 (stereo not drawn)	x	x	6.5	x	x	x
Nc1c(C(=O)NCc2ccco2)sc2nc3c(cc12)C(=O)CCC3	11.0	0.4	26.8	2.7	87.8*	-44.6
O=C(CNCc1ccncc1)Nc1cc(S(=O)(=O)N2CCCCC2)ccc1Cl	-7.0	0.1	-2.4	2.7	34.7	55.2*
COc1ccc(CCNC(=O)c2ccccc2C(=O)NCCc2ccc(OC)c(OC)c2)cc1OC	x	x	5.1	x	x	x
O=C1N=c2ccccc2=C1c1sc(=S)n(NC(=O)c2cccc(O)c2)c1O	-5.0	6.5	x	0.2	21.0	-18.1
COc1cc(O)c(/C=N/NC(=O)c2ccncc2)c(OC)c1[N+](=O)[O-]	1.0	1.0	16.4	-0.3	53.4*	-61.7
O=C(Nc1ccc(C2=NCCN2)cc1)c1ccc(C(=O)Nc2ccc(C3=NCCN3)cc2)c([N+](=O)[O-])c1	x	0.6	14.1	-0.2	67.3*	33.6
CC12CN(C(=S)Nc3ccccc3)CC(C)(CN(C(=S)Nc3ccccc3)C1)C2=O	-1.0	1.1	-9.3	1.8	0.1	-49.1
CCCc1cc(=O)[nH]c(SCC(=O)c2c[nH]c3ccccc23)n1	0.0	3.3	-7.2	0.3	16.1	0.1
COc1c(C)cc(Br)cc1C(=O)Nc1ccc(C)cc1[N+](=O)[O-]	8.0	-0.1	-0.7	0.5	3.1	9.2
CC1CN(C2CCN(C(=O)COc3ccc(Cl)cc3)CC2)CC(C)O1 (stereo not drawn)	-1.0	0.3	-4.9	0.4	34.8	57.3*
CC1(C)CC(=O)C(C(=O)/C=C/c2ccco2)C(=O)C1	0.0	4.0	4.9	0.9	-1.0	-23.5
O=C(Nc1ccon1)c1sc2cc(Cl)ccc2c1Cl	x	x	-6.8	x	x	x
COc1ccc(C=NCCC2(O)CC(C)N(C)CC2C)cc1 (stereo not drawn)	-5.0	-1.4	41.1*	-0.7	-1.1	-9.6
C=CCc1ccccc1OCCNCCCOC	0.0	0.4	3.5	3.9	18.3	84.3*
CCCOC(=O)c1sc2nc3c(cc2c1N)C(=O)CCC3	0.0	1.5	2.0	0.0	-2.5	-26.7
COc1ccc(N(C)S(=O)(=O)c2ccc3c(c2)CCN3C(=O)C2CC2)c(OC)c1	x	x	1.1	x	x	x
COc1ccc(-c2nc(C#N)c(NCCCN(C)C)o2)cc1OC	-1.0	1.3	2.2	-0.1	13.6	-30.9
SMILES	Mcl-1 Bim block	zVAD death inh	MCL1 BIM primary	TNF death inh	Mcl1 Noxa PPI	Mcl1-Bid inh
CCn1c(CSc2nnc(-c3cccnc3)n2-c2ccccc2C)nc2cc(C(=O)O)ccc21	0.0	0.8	31.9	0.6	37.6	-20.6
O=C(NCCCc1ccccc1)c1ccc(-n2cncn2)c([N+](=O)[O-])c1	x	x	3.1	x	x	x
CCCCOc1ccc(C(=O)NCCC(=O)NCCCC(=O)OCC)cc1	x	0.5	0.8	3.4	3.2	94.2*
CN(CC(=O)NCc1ccco1)CC(=O)Nc1c(Cl)cccc1Cl	x	x	-10.2	x	x	x
Cc1cccc(C)c1NC(=O)N1C2CCC1CC(O)(c1cccnc1)C2 (stereo not drawn)	-4.0	2.0	5.3	0.9	53.0*	-9.0
O=C(Nc1ccc2c(c1)OCO2)C1CC(c2cccc(Br)c2)=NO1 (stereo not drawn)	x	x	-3.1	x	x	x
Cc1ccc(NC(=O)c2cc(N3C(=O)C=CC3=O)ccc2Cl)cc1C	-11.0	0.0	15.0	0.9	77.3*	7.0
CC(C)OC(=O)Nc1ccc2c(c1)N(C(=O)N1CCN(C)CC1)c1ccccc1CC2	x	-1.5	7.2	-16.7	51.4*	12.2
COC(=O)c1cccc(NC(=S)Nc2cccc(Cl)c2Cl)c1	-4.0	-0.7	7.3	0.4	35.3	97.8*
O=C(C1COc2ccccc2O1)N1CCCC1 (stereo not drawn)	-2.0	-0.6	2.2	2.1	2.2	16.0
COC(=O)c1ccc(NC(=O)c2ccccc2N(C)S(=O)(=O)c2ccccc2)cc1	-1.0	-0.4	1.7	4.1	0.5	98.1*
CCCCC1=CC2=CC(=O)C(C)(OC(=O)CC)C(=O)C2=CO1 (stereo not drawn)	x	x	31.7	x	x	x
CC1=NN(c2ccccc2)C(=O)/C1=C\c1c(C)[nH]n(-c2ccccc2)c1=O	-4.0	-0.1	0.5	-0.6	14.6	-2.7
COc1cc(OC)cc(-c2n[nH]c(=S)n2-c2ccc3c(c2)OCCO3)c1	-5.0	0.3	-16.0	-0.6	50.9*	-28.6
CC(C)n1cnc2cc(NCc3ccco3)ccc21	0.0	1.9	7.1	0.4	52.0*	-53.0
O=C(c1ccccc1C(=O)N1CCN(c2ccccc2)CC1)N1CCN(c2ccccc2)CC1	-3.0	-0.3	46.1*	-1.0	-4.1	-14.3
O=C(CCC(=O)N1CCOCC1)c1ccc(F)cc1	1.0	0.6	-6.9	0.7	-1.8	-17.1
CCOC(=O)CSc1nc2sc3c(c2c(=O)n1-c1ccccc1)CCN(C(C)C)C3	x	x	8.7	x	x	x
Cn1c2c(c(=O)n(C)c1=O)C(NS(=O)(=O)c1ccccc1)(C(F)(F)F)C(=O)N2 (stereo not drawn)	0.0	0.1	6.5	-2.7	50.7*	-94.9
COC(=O)c1ccccc1NC(=O)CSc1nc(Nc2ccccc2)nc(N2CCOCC2)n1	x	x	-6.3	x	x	x
COc1ccc(C(=O)COC(=O)COc2cc(C)cc(C)c2)cc1	x	x	7.5	x	x	x
CS(=O)(=O)n1nc(-c2ccc(Cl)cc2)nc1N	1.0	0.2	3.7	3.7	-7.7	-19.2
O=C(O)Cn1c2c(c3ccccc31)CCCC2	1.0	1.3	47.7*	1.1	7.2	-22.0
CC(=O)c1c(C)[nH]c(C(=O)Nc2ccc(Cl)c(S(=O)(=O)N(C)C)c2)c1C	0.0	65.6	-3.4	-1.8	6.5	5.7
COc1ccccc1N1C(=N)S/C(=C\c2ccc(-c3ccccc3C(=O)O)o2)C1=O	2.0	1.0	-8.5	2.5	52.5*	-27.1
O=C(COC(=O)c1cc(-c2ccco2)nc2ccccc12)NCc1ccc2c(c1)OCO2	1.0	-0.5	16.4	-1.9	75.9*	22.4
CC(C(=O)NC1CCCC1)N(Cc1ccco1)C(=O)c1snc(C(=O)NC2CCCC2)c1N (stereo not drawn)	-3.0	-0.3	-3.2	0.0	90.3*	37.2
CCOC(=O)C1=C(CSc2nc3c(cc2C#N)CCC3)OC(N)=C(C#N)C1c1ccccc1 (stereo not drawn)	0.0	1.9	6.3	0.5	24.7	-28.7
COc1ccc2[nH]c3c(N4CCc5ccccc5C4)ncnc3c2c1	x	-0.8	0.4	-13.7	61.5*	-1.1
O=C(N/N=C/c1cccnc1)c1cc2c(ccc3ccccc32)o1	0.0	2.1	-109.2	-3.3	49.3	55.0*
